Screens (PubChem)
M1 ag: M1 muscarinic receptor agonism | CHO-M1 cells, Fluo-4 calcium fluorescence, agonist mode; active compounds read high | B-score at 10 µM | 3% of 64,000 active | AID 626;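 active = fluorescence rise, raw or as B-score row- and column-corrected plate score, outside the 99.7% band of its plate's samples, either direction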
FXIIa mix inh: inhibitors of human coagulation factor XIIa, pooled mixtures. P00748. purified FXIIa, fluorogenic substrate. inhibition, % at 5 µM. 0.2% of 62,000 active. AID 684
FXIa inh mix: factor XIa (human) inhibition, mixture screen. 0.19% of 62,000 active. inhibition, % at 5 µM. purified FXIa, fluorogenic substrate, pooled mixtures;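 note: each value is inhibition by a whole ten-compound pool holding the compound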
HER2 expr 66K: Her2 kinase expression inhibition; HER2 level % of control, % at 10 µM; SKBR-3 HER2 protein level, AlphaScreen, 18-24 h; active compounds read low; 0.69% of 65,000 active; AID 645; P04626;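 active = HER2 level under 5% of the carrier-only control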;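 note: lower value means stronger loss of Her2 protein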
JNK3 inh: JNK3 (human) kinase inhibition. inhibition, % at 8 µM. P53779. AID 746. purified JNK3 kinase activity, HTS. 0.61% of 60,000 active; in the data active = inhibition above about 17%
M1 antagonist: blocks the rat M1 muscarinic receptor response to acetylcholine; P08482; CHO-M1 cells, Fluo-4 calcium, ACh EC80 antagonist mode; active compounds read low; B-score at 10 µM; 3.4% of 64,000 active; AID 628;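 active = calcium fluorescence response, raw or row-and-column corrected B-score, differing from the plate sample mean either way at a set confidence level, mostly lower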
Target sequence (P08482 whole entry, looked up): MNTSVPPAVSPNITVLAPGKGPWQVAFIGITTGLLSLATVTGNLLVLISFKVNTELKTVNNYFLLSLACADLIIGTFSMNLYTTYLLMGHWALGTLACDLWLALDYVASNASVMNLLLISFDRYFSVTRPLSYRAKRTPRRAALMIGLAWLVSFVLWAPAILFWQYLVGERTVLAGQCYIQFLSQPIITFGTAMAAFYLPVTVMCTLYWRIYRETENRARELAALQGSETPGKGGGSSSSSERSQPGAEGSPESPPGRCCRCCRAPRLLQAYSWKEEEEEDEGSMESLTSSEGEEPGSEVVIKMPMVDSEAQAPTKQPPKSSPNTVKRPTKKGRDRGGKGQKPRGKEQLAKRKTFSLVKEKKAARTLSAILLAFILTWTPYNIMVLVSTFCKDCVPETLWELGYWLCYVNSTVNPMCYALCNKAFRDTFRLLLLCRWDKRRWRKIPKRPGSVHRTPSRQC
M1 antag confirm: confirmation of rat M1 muscarinic receptor antagonists. shares compounds with M1 antagonist. CHO-M1 cells, Fluo-4 calcium, ACh EC80 antagonism; active compounds read low. calcium response (max-min fluorescence) at 10 µM. 43% of 1,700 active. AID 677;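 active = calcium response below the same-plate mean of wells given acetylcholine alone at its 80%-effect dose, minus 3 SD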
mGluR4 antag: selectivity test for M1 antagonists: human mGluR4 receptor; shares compounds with M1 antagonist; CHO-mGluR4 calcium flux, Fluo-4 fluorescence, glutamate EC80; active compounds read low; fluorescence response (max-min) at 10 µM; 0.9% of 1,700 active; AID 678;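 active = fluorescence response below the plate's average for near-maximal glutamate wells, less 3 SD of those wells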;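 note: raw unnormalized fluorescence span taken in the window right after glutamate addition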
A number is an active result; - = inactive; . = no result given. In the library only some 6.9% were active in any assay of this set; here they are far more common. Cut-off read from the data, not from the text of the source, unless noted: active = inhibition above about 20% (passing the limit was not always enough); inactive = the rest.

SMILES	M1 ag	FXIIa mix inh	FXIa inh mix	HER2 expr 66K	JNK3 inh	M1 antagonist	M1 antag confirm	mGluR4 antag
Nc1cc(C(=O)OCC(=O)NCc2ccco2)ccc1Cl	-	-	-	-	-	-	.	.
C1CCc2nnc(-c3nnc4n3CCCCC4)n2CC1	-	-	-	-	-	-	.	.
CCCCNc1ncnc2c1cnn2-c1ccc(Cl)cc1	-	-	-	-	-	-	.	.
Cc1ccc(C)n1-c1ccc(-c2nnc3n2CCCCC3)s1	-	-	-	-	-	-1.39	-	-
CCOC(=O)Nc1ccc2c(c1)N(C(=O)CN(CC)CC)c1ccccc1C=C2	-	-	-	-	-	-5.9	28	-
COc1ccccc1C(=O)Nn1c(C2CCC2)nc2ccccc2c1=O	-	-	-	-	-	-3.3	-	-
NCCCCCc1nnc(SC/C=C/c2ccccc2)o1	-	-	-	-	-	-3.56	450	-
CCOC(=O)N1CCC(N2Cc3cccc(C(=O)NCc4ccccn4)c3C2=O)CC1	-	-	-	-	-	-2.5	500	-
CC(=O)c1cccc(NC2c3ccccc3C(=O)N2Cc2ccc3c(c2)OCO3)c1 (stereo not given)	-	-	-	-	-	-3	-	-
CC(=O)Nc1nc(C(=O)Nc2c(C)n[nH]c2C)cs1	-	-	-	-	-	-2.9	-	-
CC(CN1CCCCC1)OC(=O)c1cc2ccccc2o1 (stereo not given)	-	-	-	-	-	-4.7	296	-
CCCOc1ccc(-c2nnc(-c3ccncc3)o2)cc1	-	-	-	-	-	-2	-	-
COc1ccccc1OCC(O)Cn1c(=N)n(CCN2CCCCC2)c2ccccc21 (stereo not given)	-	.	.	-	.	-1.56	-	-
COc1cc2c(=O)n(Cc3ccccc3)c(=O)n(CC(=O)C(C)(C)C)c2cc1OC	-	-	-	-	.	-2.1	-	-
CCOc1ccc(Nc2nc3c(c(=O)[nH]2)CCCC3)cc1	-	-	-	-	-	-	.	.
O=C1CC(N2CCN(C/C=C/c3ccccc3)CC2)C(=O)N1Cc1cccs1 (stereo not given)	-	-	-	-	-	-19	23	-
Cc1ccc(C(=O)CSC2=C(C#N)C(c3ccco3)C3=C(CCCC3=O)N2)cc1 (stereo not given)	-	.	.	-	-	-	.	.
COC(=O)Nc1nc2c(s1)CCCC2	-	-	-	-	-	-3.07	-	-
O=C(NCc1ccc2c(c1)OCO2)C1CC(=O)N(c2ccc(O)cc2)C1 (stereo not given)	-	-	-	-	-	-	.	.
Cc1c(NC(=O)CCc2ccc(S(=O)(=O)N3CCOCC3)cc2)c(=O)n(-c2ccccc2)n1C	-	-	-	-	.	-	.	.
Cc1nn(C)c(C)c1CN(C)C(=O)c1cc2n(n1)C(C(F)(F)F)CC(c1cccs1)N2 (stereo not given)	-	-	-	-	-	-3.46	-	-
Cc1cc(=O)n2nc(N3CCC(C(=O)N4CCN(Cc5ccccc5)CC4)CC3)sc2n1	-	-	-	-	-	-6	-	-
CCOC(=O)N1CCN(c2nc(C)c3c(n2)CC(C)CC3=O)CC1 (stereo not given)	-	-	-	-	-	-	.	.
CCSc1nnc(NC(=O)C2CCCN(S(=O)(=O)c3cnc[nH]3)C2)s1 (stereo not given)	-	-	-	-	-	-	.	.
c1ccc(CNn2nnnc2-c2ccccc2)cc1	-	-	-	-	-	-	.	.
SMILES	M1 ag	FXIIa mix inh	FXIa inh mix	HER2 expr 66K	JNK3 inh	M1 antagonist	M1 antag confirm	mGluR4 antag
CCCCSc1nnc(CCCCCNC(=O)OC(C)(C)C)o1	-	-	-	-	-	-	.	.
COc1ccc(NC(C)=O)cc1NC(=O)CSc1nc2ncccc2[nH]1	-	-	-	-	-	-	.	.
COc1ccc(C2(O)CCN(CCCCOc3ccccc3)CC2)cc1	-	-	-	-	-	-2.55	477	-
CC1CCN(CC(C)OC(=O)c2ccc3c(c2)OCCO3)CC1 (stereo not given)	-	-	-	-	-	-12	92	-
COc1ccc(C(C(=O)OC(C)CN(C)C)c2ccccc2)cc1 (stereo not given)	-	-	-	-	-	-2.97	333	-
Cc1cc(NS(=O)(=O)c2ccc(NC(=O)Cc3cccs3)cc2)no1	-	-	-	-	-	-	.	.
CC(=O)c1ccc(OCC(O)CN2C(C)CCCC2C)cc1 (stereo not given)	-	-	-	-	-	-1.98	-	-
CCOC(=O)/C(C#N)=C1/C=CN(C)C(C)=N1	-	-	-	-	-	-	.	.
COc1cccc(C2CC(c3ccccc3OC)n3nc(N)nc3N2)c1 (stereo not given)	-	-	-	-	-	-	.	.
CN(C(=O)c1cccc(C#N)c1)c1nnc(C2CCCO2)s1 (stereo not given)	-	-	-	-	-	-4.5	-	-
O=S(=O)(c1ccc(OCC(O)CN2CCN(c3ccccc3)CC2)cc1)N1CCOCC1 (stereo not given)	-	-	-	-	-	-	.	.
COc1cccc(NC(=O)CN2C(=O)COc3ccc(Cl)cc32)c1	-	-	-	-	-	-	.	.
COc1ccc(CN2CCN(C(=O)c3cccs3)CC2)cc1	-	-	-	-	-	-	.	.
O=C(CN1CCN(CCOCCO)CC1)N1c2ccccc2Sc2ccc(Cl)cc21	-	-	-	-	-	-17.2	23.5	-
O=C(CCC(=O)N1CCc2ccccc21)N1CCc2ccccc21	-	-	-	-	-	-	.	.
CCOC(=O)c1c(N)c(C#N)cn1-c1ccccc1	-	-	-	-	-	-	.	.
COc1cccc(C2=CC(c3ccccc3)n3nnnc3N2)c1 (stereo not given)	-	.	.	-	-	-	.	.
COCc1[nH]nc2c1C(c1ccsc1)C(C#N)=C(N)O2 (stereo not given)	-	-	-	-	-	-2.7	-	-
Cc1ccc2oc(=O)c3cnn(CC(=O)Nc4ccccc4N4CCN(C)CC4)c3c2c1	-	-	-	-	-	-16	252	-
CCCCOc1ccc(NC2=NC3(CCCC3)N=C(N)N2)cc1	-	-	-	-	-	-3	477	-
CCOC(=O)c1ccccc1NC(=O)Nc1ccc(OC)c(OC)c1	-	-	-	-	-	-	.	.
O=C(NCCN1CCCCCC1)C1CCC(CNS(=O)(=O)c2cccc3cccnc23)CC1 (stereo not given)	-	-	-	-	-	-2	-	-
CCCCn1c(=N)n(CC(O)COc2ccccc2)c2ccccc21 (stereo not given)	-	-	-	-	-	-2.34	-	-
CC(CN1CCCCC1)OC(=O)c1ccc2c(c1)OCO2 (stereo not given)	-	-	-	-	-	-2.7	-	-
CCOc1ccc2ccccc2c1C(=O)Nc1cc(=O)n(C)c(=O)n1C	-	-	-	-	-	-	.	.
